3CLpro inhibitor: SARS-CoV 3CLpro protease inhibition | P0C6X7 | recombinant SARS-CoV 3CLpro, quenched FRET peptide cleavage | inhibition, % at 6 µM | 290,000 compounds, 0.14% hits | AID 1706; in the data active = inhibition above about 12%
GDH-TPI inh: counter-screen for M. tuberculosis FBA inhibitors: GDH-TPI coupled enzymes; GDH-TPI coupled enzyme counterscreen, NADH absorbance; 360,000 compounds, 1.2% hits; inhibition, % at 4.8 µM
CCHF vOTU inh: blocks the CCHF virus ovarian tumor domain protease; CCHFV vOTU protease, Pep-AMC fluorescence; inhibition, % at 11.5 µM; 370,000 compounds, 0.55% hits
RecA intein inh: blocks M. tuberculosis RecA intein splicing; P9WHJ3; cell-free RecA intein splicing, fluorescence; inhibition, % (concentration not given with the values); 290,000 compounds, 0.75% hits; in the data active = inhibition above about 30%
Mtb FBA inh: inhibits M. tuberculosis FBA enzyme | purified M. tuberculosis FBA, fluorescence read-out | 360,000 compounds, 2.3% hits | inhibition, % at 1 µM; in the data active = inhibition above about 27%
Target sequence (P9WQA3 whole entry, looked up): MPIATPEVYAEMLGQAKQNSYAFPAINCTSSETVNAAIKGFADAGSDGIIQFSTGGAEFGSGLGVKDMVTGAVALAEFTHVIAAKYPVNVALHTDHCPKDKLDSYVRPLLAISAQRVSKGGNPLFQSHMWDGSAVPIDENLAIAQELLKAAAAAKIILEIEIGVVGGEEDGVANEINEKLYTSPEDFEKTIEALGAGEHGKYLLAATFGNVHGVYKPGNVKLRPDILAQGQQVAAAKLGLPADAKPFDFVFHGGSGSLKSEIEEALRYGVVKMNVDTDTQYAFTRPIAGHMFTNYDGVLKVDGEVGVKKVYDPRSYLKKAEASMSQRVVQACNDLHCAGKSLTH
DUSP3 inh: inhibitors of human VHR1 phosphatase (DUSP3). P51452. recombinant VHR phosphatase, pNPP absorbance. inhibition, % at 13.3 µM. 290,000 compounds, 0.52% hits. AID 1654; in the data active = inhibition above about 50%
Of the large screens only hits and unclear results are named; the others gave an inactive call. In the library only some 4.7% were active in any assay of this set; here they are far more common. Rule as the data show it, unless noted: active = inhibition above about 30%; inactive = the rest.

CN(Cc1ccccc1)c1c([N+](=O)[O-])c(=O)n(C)c2ccccc12	none
Cc1c(O)ccc(C(=O)COc2ccccc2F)c1O	none
CCOC(=O)N1CCN(C(=O)c2cc3c(s2)-c2c(C)cccc2OC3)CC1	Mtb FBA inh 143.4
Cn1c(=O)c2cc(NC(=O)Nc3ccccc3)ccc2n1Cc1ccccc1	Mtb FBA inh 142.0 (no result: 3CLpro inhibitor, RecA intein inh, DUSP3 inh)
COc1cccc(CN2CCC2(C)C(=O)Nc2ccc(C)c(O)c2)c1F (stereo unspecified)	none (no result: 3CLpro inhibitor, RecA intein inh, DUSP3 inh)
OCCN1CCN(c2ncnc3c2ncn3[C@H]2CN(Cc3ccncc3)C[C@@H](CO)O2)CC1	none (no result: 3CLpro inhibitor, RecA intein inh, DUSP3 inh)
Cc1ccc2nc(N=C(N)N)nc(C)c2c1	none
Nn1c(SCC(=O)Nc2ccc(Oc3ccccc3)cc2)nnc1C1CC1	none
Cc1ccc(NC(=O)N2CCCc3ccccc32)cc1C	DUSP3 inh 53
Cc1cc(Br)c2c(c1)C(O)(N1CCCCC1C)C(=O)N2 (stereo unspecified)	none
CCC(=O)/C=C1/Sc2ccc(OC)cc2N1CC	GDH-TPI inh 35
Cc1c2c(n3c(nc4ccccc43)c1C#N)N(CCCN(C)C)CC2	Mtb FBA inh 141
Cc1cccc(NS(=O)(=O)c2ccc(C(=O)N3CCCCCC3)cc2)c1C	none (no result: 3CLpro inhibitor, DUSP3 inh)
c1ccc(-n2cc(CN3CCCC3)c(-c3ccc4c(c3)OCO4)n2)cc1	none
CNc1nc(N)c([N+](=O)[O-])c(NCc2ccccc2)n1	GDH-TPI inh 42
COc1cccc(C(=O)Nc2cc3c(cc2C(C)=O)OCCO3)c1	none
N#Cc1c(-c2ccncc2)cc(-c2ccc(F)cc2)nc1N	Mtb FBA inh 125
Cc1c(C)n(Cc2ccc(F)cc2)c2ccc(C(=O)N3CCN(c4ccccn4)CC3)cc12	none
CCC(NC(=O)OCc1ccccc1)C(=O)Oc1ccc2ccc(=O)oc2c1 (stereo unspecified)	Mtb FBA inh active
CC(=O)O[C@H]1C=C[C@@H](NC(=O)OC(C)(C)C)C1	none (no result: 3CLpro inhibitor, GDH-TPI inh, RecA intein inh, Mtb FBA inh, DUSP3 inh)
COc1ccc(N2C(=O)c3ccccc3NC(=O)C2C(=O)NCC(C)C)cc1 (stereo unspecified)	none (no result: 3CLpro inhibitor, GDH-TPI inh, RecA intein inh, Mtb FBA inh, DUSP3 inh)
C=CCn1c(N)nc2ccccc21	none
COC(=O)C1=C(C)NC2=C(C(=O)CCC2)C1c1ccc(-c2ccsc2C(=O)OC)o1 (stereo unspecified)	GDH-TPI inh 49.7
COc1ccc(/C=C/C(=O)Nc2ccc(-n3nncc3-c3ccc(OC)c(OC)c3)cc2)cc1OC	GDH-TPI inh 36
O=C1O[C@@H](c2ccccc2)C[C@@H](O)C(=O)CCc2ccccc21	none (no result: 3CLpro inhibitor, GDH-TPI inh, RecA intein inh, Mtb FBA inh, DUSP3 inh)
COCCNC(=O)C1(C)CCCN(C(=O)c2cc(F)cc(F)c2)C1 (stereo unspecified)	none (no result: 3CLpro inhibitor, RecA intein inh, DUSP3 inh)
COC(CN(C(=O)CCl)C(C(=O)NC1CCCCC1)c1ccc(C)cc1)OC (stereo unspecified)	RecA intein inh 31.6
Nc1nn2cc(-c3ccc(Br)cc3)nc2c2ccccc12	Mtb FBA inh 146
CCCC(C)NC(=O)c1sc2nc3n(c(=O)c2c1C)CCC3 (stereo unspecified)	DUSP3 inh 54
CC1(C)CC(=O)C2=C(C1)Nc1ccccc1NC2c1ccc(F)cc1 (stereo unspecified)	none
O=C(c1cnc2sccn2c1=O)N1CCCc2ccccc21	GDH-TPI inh 31.7 (no result: 3CLpro inhibitor)
Cc1cc(=O)oc2c(C)c(OC(C)C(=O)NCCCN3CCOCC3)ccc12 (stereo unspecified)	none
CC(=O)N1c2ccc(Cl)cc2C2OCCC2C1c1ccco1 (stereo unspecified)	none
Cc1ccc(-c2nc3ccccc3n2C)o1	none
CCCn1c(=N)c(C(=O)NCC2CCCO2)cc2c(=O)n3cccc(C)c3nc21 (stereo unspecified)	Mtb FBA inh active
Cc1c(CCC(=O)NC2CC2)c(=O)oc2cc(O)ccc12	Mtb FBA inh active
Cc1ccc(N(CC(=O)NCC2CCCO2)C(=O)Cn2nnc(-c3cccs3)n2)cc1 (stereo unspecified)	none
CCOc1ccccc1CN1CCNC(=O)C1CC(=O)NCCCn1cccn1 (stereo unspecified)	DUSP3 inh 51.2
Cc1ccc(S(=O)(=O)C(NC(=O)c2ccccc2)=C(Cl)Cl)cc1	none (no result: DUSP3 inh)
COc1ccc(Nc2ncc3c(n2)CC(c2ccccc2)CC3=O)cc1 (stereo unspecified)	GDH-TPI inh 31

Source: PubChem (several laboratories)
